# In PubChem BioAssay AID1273 (Columbia University Molecular Screening Center, 2008):
# In all, about 130,000 compounds went through this assay and about 1,200 (0.92%) were called active.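 How the source made its calls: active means inhibition above the mean plus 3 SD, with well images judged a real hit on visual review (cut at about 60% in these data, passing the limit was not always enough); inconclusive means inhibition over the cutoff but images rejected on review; inactive means inhibition not above the cutoff.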 This excerpt belongs to a sample that is enriched for actives.
# Assay: insulin gene promoter suppression in islet cells – imaging, TRM-6 cells (human fetal islet line), eGFP reporter, cell count, primary screen (AID 1273;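 on normalized cell count: cells exposed to compound for 48 h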)
# Details: at 2 µM, reporter expression induced with tamoxifen; inhibition: stronger effect = higher value; normalized cell count: measured here: cell count, toxicity
Structure (SMILES),inhibition,normalized cell count [%]
Cn1c(=O)n(CCc2ccccc2)c(=O)c2c1nc1n2CCCN1c1ccccc1,-196% (inactive),86.5
Cc1ccc(CNC(=O)CCNS(=O)(=O)c2ccc(Br)s2)cc1,37.5% (inactive),94.3
O=C(Nc1nnc(SCc2ccccc2)s1)c1ccco1,0% (inactive),86.4
Cc1ccccc1NC(=O)Cn1c(=O)n(CC2CCCO2)c(=O)c2ccccc21 (stereo not drawn),13.3% (inactive),106
O=[N+]([O-])/C(N=Nc1ccccc1)=N\Nc1ccccc1,7.14% (inactive),142
O=C(O)CCCc1ccccc1,-23.8% (inactive),97.5
O=C(CCN1CCN(C/C=C/c2ccccc2)CC1)Nc1cccc(F)c1,-57.1% (inactive),154
Cc1ccc(S(=O)(=O)Cc2cc(-c3ccc(Cl)cc3)no2)cc1,25% (inactive),128
CCOc1ccc(C(C)=O)cc1COC(=O)c1cnc(Cl)c(Cl)c1,83.3% (active),144
Cc1ccc(Nc2nnc(SCc3ccccc3)s2)cc1,100% (active),9.38
COCc1cc(C(C)=O)ccc1OC,30.8% (inactive),97.5
CC(C)(C)c1cc(=O)n2c(nc3ccccc32)[nH]1,29.4% (inactive),245
CCN(/N=C/c1ccc(N(C)C)cc1)c1nc2ccccc2[nH]1,86.7% (active),159
CCN1CCN(c2ccc(NC(=O)c3cnccn3)cc2)CC1,-35.7% (inactive),74.9
Cc1ccc(OC(=O)c2cc3ccccc3o2)cc1,-79.3% (inactive),174
Cc1ccsc1C(=O)N/N=C/c1ccc([N+](=O)[O-])cc1,6.67% (inactive),153
O=C(O)C1C2CC2CN1C(=O)c1ccc(Cl)cc1Cl (stereo not drawn),-5.56% (inactive),121
CC(/C=N/NC(=O)c1ccncc1)=C\c1ccco1,23.1% (inactive),115
COc1ccc(N2C(=O)/C(=C\c3ccco3)N=C2SCC(N)=O)cc1Cl,91.7% (active),75.5
CCSc1sc(CC)cc1C=O,57.1% (inactive),96.8
CC(=O)c1cccc(NC(=O)N2CCCC2C(=O)NCCc2ccccc2)c1 (stereo not drawn),82.1% (active),27.6
O=[N+]([O-])c1ccc(N2CCNCC2)cc1NCc1cccnc1,66.7% (active),150

Structure (SMILES),inhibition,normalized cell count [%]
O=C(COc1cccc2ccccc12)Nc1cc(S(=O)(=O)N2CCOCC2)ccc1N1CCOCC1,11.1% (inactive),67.5
COCCNC(=S)N1CCC(NC(=O)C23CC4CC(CC(C4)C2)C3)CC1,21.4% (inactive),106
CCN1CCN(c2ccc([N+](=O)[O-])cc2C(=O)c2ccc(Cl)cc2)CC1,-83.3% (inactive),81.5
Cc1nn(-c2ccc([N+](=O)[O-])cc2)c(N)c1-c1ccccc1,25% (inactive),95.4
CCC(=O)c1cc2c(cc1NC(=O)c1cccs1)OCCO2,80% (active),106
CCSC1=NCCN1S(=O)(=O)c1ccc(F)cc1,7.69% (inactive),130
CCN(CC)CCn1c2ccc(Cl)cc2c2nc(C)sc21,46.1% (inactive),78.6
CC(=O)c1ccc(NC(=O)C(C)NCc2ccc(Cl)cc2)cc1 (stereo not drawn),-189% (inactive),58.5
Cc1cccc(N2C(=O)c3cccnc3C2=O)c1,11.4% (inactive),66.7
COC(=O)c1nc(NC(=O)c2ccc(F)cc2)n[nH]1,28.6% (inactive),129
CCCNCc1cc(OCC)c(OCC(=O)Nc2ccccc2)cc1Br,0% (inactive),99
NC(=O)Cc1nc2scc(-c3ccc(Cl)cc3)c2c(=O)[nH]1,5.88% (inactive),114
CCOC(=O)c1ccccc1NC(=O)CSc1nc2ccccc2c(=O)[nH]1,-83.3% (inactive),180
C=CCNC(=O)/C(=C\c1cccc([N+](=O)[O-])c1)NC(=O)c1ccccc1,-26.7% (inactive),102
COc1cc(C(=O)Nc2nccs2)cc(OC)c1OC,-25.3% (inactive),97.1
CCSc1nnc(NC(=O)c2ccc(C)cc2)s1,-38.7% (inactive),45.1
Cc1ccc(O)c(CCc2ccccc2)n1,91.9% (active),94.3
CCCCc1nnc(NC(=O)CSc2nc(N)cc(=O)[nH]2)s1,12.5% (inactive),93.7
O=C(Nc1ccc(-c2ccc3nncn3n2)cc1)C1CCCCC1,-25% (inactive),193
COCC(=O)Nc1cc(C(=O)OC)cc(C(=O)OC)c1,12.8% (inactive),127
CCC(=O)c1ccc(OCC(O)Cn2nc(C)c(C(C)=O)c2C)cc1 (stereo not drawn),20% (inactive),57.4
CCOC(=O)Cn1nnnc1C,26.7% (inactive),95.5
